# The list is not random: actives were taken first. Their share in the collection is about 0.71%.
# BLM inh-1 – qHTS Assay for Inhibitors of Bloom's syndrome helicase (BLM); AID 2528, 2010; RecQ-like DNA helicase BLM (Homo sapiens), P54132; Potency, µM (titrated, usually from 56.1 µM), usual class: inhibitors; recombinant BLM DNA unwinding, fluorescence dequenching; 350,000 tested, 0.2% active; also: nearly all actives have a fitted effect of over 35% in size
# TR SRC2 fluor cs – Total Fluorescence Counterscreen for Inhibitors of the Interaction of Thyroid Hormone Receptor and Steroid Receptor Coregulator 2. Potency, µM (series often up to 106 µM). 280,000 tested, 0.29% active. TRb/SRC2 Texas Red total fluorescence interference; active = well fitted curve in either direction with a large enough effect; inconclusive = small, poorly fitted or top-dose-only effect
#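 Flags fluorescent or light-absorbing compounds by total fluorescence, S + 2P, at 555 nm excitation and 632 nm emission. Mixture: 20 nM Texas Red SRC2 peptide, 0.6 uM human TRb LBD, 1 uM T3, 5% DMSO; compound exposure 5 h at ambient temperature.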
# ERG-DNA inh – qHTS for Small Molecule Inhibitors of the ERG Ets/DNA interaction. Transcriptional regulator ERG (Homo sapiens), P11308. fluorescence polarization, His-ERG Ets domain / labelled DNA. Potency, µM (series often up to 76.9 µM), actives largely listed as inhibitors. 370,000 tested, 0.028% active. AID 624246, 2012; active = well fitted inhibition curve with a large enough effect in the polarisation, with a control signal flat; inconclusive = small, poorly fitted or top-dose-only effect, or effect the other way, or a change in a side signal; inactive = no such curve, though single readings can be large or run the other way; the % refers to the polarisation;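 also: polarization taken with two DNA probes labelled with fluorescein and Texas red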
#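 His-tagged ERG Ets domain (1 uM in the protein solution; 300mM KCl, 50mM Tris-HCl, 1mM EDTA, 1mM DTT, pH 7.5) received compound, then a probe mix of 5 nM fluorescein-DNA and 100nM Texas-615-DNA. Fluorescence polarization was read for both dyes.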
# TRb SRC2 PPI – qHTS for Inhibitors of the Interaction of Thyroid Hormone Receptor and Steroid Receptor Coregulator 2; Thyroid hormone receptor beta (Homo sapiens), P10828; TRbeta-SRC2 peptide binding, fluorescence polarization; receptor liganded with 1 µM T3; Potency, µM (top dose mostly 106 µM), actives largely listed as inhibitors; 280,000 tested, 0.065% active; AID 1469, 2008; also: nearly all actives have a fitted effect of over 50% in size
#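 Compounds were added to 0.6 uM TRb ligand-binding domain and 20 nM Texas Red-labeled SRC2 peptide in Tris buffer containing 1 uM T3, incubated 5 hr at ambient temperature, then read by fluorescence polarization.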
# RECQ1 inh – qHTS Assay for Inhibitors of RecQ-Like Dna Helicase 1 (RECQ1). ATP-dependent DNA helicase Q1 (Homo sapiens), P46063. RECQ1 DNA unwinding, red fluorescence kinetic read. Potency, µM (series often up to 57.3 µM), hits mostly inhibitors. 240,000 tested, 0.54% active. AID 2549, 2010; also: nearly all actives have a fitted effect of over 30% in size
# Target sequence (P46063 whole entry, looked up): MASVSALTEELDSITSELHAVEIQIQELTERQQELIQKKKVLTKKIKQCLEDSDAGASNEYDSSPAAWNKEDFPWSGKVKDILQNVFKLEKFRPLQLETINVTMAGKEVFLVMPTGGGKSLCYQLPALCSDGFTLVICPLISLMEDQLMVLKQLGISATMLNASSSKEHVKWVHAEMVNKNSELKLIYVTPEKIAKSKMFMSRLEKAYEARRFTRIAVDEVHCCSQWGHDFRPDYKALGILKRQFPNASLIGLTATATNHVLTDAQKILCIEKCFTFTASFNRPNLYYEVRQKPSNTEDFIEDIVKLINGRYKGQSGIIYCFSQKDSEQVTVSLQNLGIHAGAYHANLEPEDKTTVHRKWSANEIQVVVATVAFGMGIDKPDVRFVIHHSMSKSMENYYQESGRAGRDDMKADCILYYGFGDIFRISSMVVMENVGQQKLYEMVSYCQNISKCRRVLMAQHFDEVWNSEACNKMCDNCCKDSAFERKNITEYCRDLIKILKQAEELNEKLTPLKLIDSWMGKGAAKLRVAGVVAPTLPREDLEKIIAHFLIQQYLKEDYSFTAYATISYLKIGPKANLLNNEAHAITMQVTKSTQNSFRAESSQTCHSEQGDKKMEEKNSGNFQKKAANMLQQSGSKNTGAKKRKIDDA
#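 RECQ1T1 50 nM; forked duplex (20 bp + 30-nt ss tails) 200 nM, ATP 2 mM final; pH 8.0, 2 mM MgCl2, 2.5 ug/ml poly(dI-dC); 15 min compound preincubation; discontinuous kinetic read over 2 h at RT.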
# RGS12 GoLoco inh-1 – qHTS Assay for Inhibitors of RGS12 GoLoco Motif Activity (Red Fluorophore); 230,000 tested, 0.44% active; Potency, µM (top dose mostly 61.6 µM), most hits filed as inhibitors; AID 880, 2007; Gai1:RGS12 GoLoco peptide FP, rhodamine, 10 min; active = well fitted inhibition curve with a large enough effect, not every such curve was filed as active; inactive = no such curve, though single readings can be large or run the other way; also: nearly all actives have a fitted effect of over 30% in size
# RGS12 GoLoco inh-2 – Confirmation qHTS Assay for Inhibitors of RGS12 GoLoco Motif Activity (Red Fluorophore); shares compounds with RGS12 GoLoco inh-1; Gai1/rhodamine-RGS12 GoLoco peptide fluorescence polarization; Potency, µM (highest dose often 57.1 µM), hits mostly inhibitors; 110 tested, 50% active
# BLM inh-2 – qHTS Confirmation Assay for Inhibitors of Bloom's syndrome helicase (BLM) | shares compounds with BLM inh-1 | BLM DNA unwinding, fluorescence quenching, biochemical | Potency, µM, actives largely listed as inhibitors | 220 tested, 40% active | AID 2585, 2010;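 also: strand separation dequenches TAMRA so unwinding raises red fluorescence; series mostly up to about 69 µM; nearly all actives have a fitted effect of over 45% in size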
# Hits are given with their value; i = inactive; ? = inconclusive; nt = no result shown; ! = not active in a repeat; [ ] = another dose, or the depositor's remark. Unless noted, calls follow the shape of the dose curve; as a rule, active = well fitted curve in the direction sought with a large enough effect; inconclusive = small, poorly fitted or top-dose-only effect, or another doubt; inactive = no such curve, though single readings can be large; an effect the other way counts as inactive or inconclusive.
SMILES,BLM inh-1,TR SRC2 fluor cs,ERG-DNA inh,TRb SRC2 PPI,RECQ1 inh,RGS12 GoLoco inh-1,BLM inh-2,others
Nc1c(C(=O)NCC2CCCO2)sc2nc3c(c(-c4ccco4)c12)CC/C3=C\c1ccco1 (configuration not stated),5µM,11µM[quencher],i,i,2.5µM,i,?,
Cc1c(C(=O)OC(C)C(=O)N(C)Cc2ccccc2)oc2ccccc12 (configuration not stated),nt,nt,i,nt,nt,nt,nt,
C=C1CC[C@@H]2[C@](C)(CC[C@@H](O)[C@]2(C)CO)[C@@H]1C/C=C1/C(=O)OC[C@H]1O,nt,nt,nt,nt,nt,nt,i,
O=C1CCCC2=C1C1O[C@](CCCCN3C(=O)c4ccccc4C3=O)(Cc3ccccc31)O2,i[12.4 µM],nt,nt,nt,nt,nt,nt,
Oc1ccc(CN2CCC(Cc3ccccc3)CC2)c2cccnc12,8.9µM,i,i,i,i,i,18µM,
O=C(O)c1ccc(/C=N/N2CCN(Cc3ccc(Cl)cc3)CC2)cc1,i,i,i,i,i,i,nt,
CCCCCS(=O)(=O)CCCCCCCCCCn1c(-c2ccc(O)cc2)c(C)c2cc(O)ccc21,i,i,nt,i,i,i,nt,
CC1(C)Cc2c(C#N)c(N3CCN(C(=O)c4ccccc4Cl)CC3)nc(-c3ccco3)c2CS1,14µM,i,i,i,i,i,?,
O=C(O)c1cc2c(s1)-c1ccccc1OC2,i,i,i,i,i,i,nt,
Cc1n(CC(O)COCc2ccccc2)c2ccccc2[n+]1C (configuration not stated),i,i,i,i,i,8.9µM,nt,RGS12 GoLoco inh-2=13µM
CO/N=C(/C(=O)N[C@H]1C(=O)N2C(C(=O)O)=C(COC(C)=O)CSC12)c1csc(N)n1 (some centres not stated),i,i,nt,i,i,7.9µM,nt,RGS12 GoLoco inh-2=i
O=C(CSc1nc2nccnc2c(=O)n1CCc1c[nH]c2ccccc12)Nc1ccccc1,i,?,i,?,nt,nt,nt,
C=C[C@H]1CN2CC[C@@H]1C[C@H]2[C@@H](O)c1ccnc2ccc(OC)cc12,i,nt,nt,i,i,i,nt,
CCCn1c2ccccc2c2cnn(CC(=O)Nc3ccccc3OC)c(=O)c21,i,?,i,i,nt,nt,nt,
O=C(COC(=O)C1(c2ccc(F)cc2)CCCC1)NCc1ccco1,22µM,i,i,i,?,i,i,
CC1=CC(=O)CC(C)(C)C1,nt,i,nt,i,nt,nt,nt,
O=C(Cn1c(=O)n(Cc2ccco2)c(=O)c2c3c(sc21)CCCCC3)Nc1ccccc1,20µM,?,i,i,13µM,i,?,
CC(=O)/C(=C\c1ccccc1F)C(=O)c1ccccc1,nt,nt,nt,nt,nt,i[14.2 µM],nt,
Cc1ccn2c(=O)cc(COc3ccc(NC(=O)C(C)(C)C)cc3)nc2c1,i,i,i,i,nt,nt,nt,
O=C(Cc1cccs1)Nc1ccc(S(=O)(=O)N2CCCC2)cc1,18µM,i,i,i,i,i,?,
O=C(O)CSc1cc(C(=O)c2cc(F)ccc2O)cn2c(=O)c3c(-c4ccccc4)csc3nc12,25µM,i,i,i,i,i,?,
COc1cc(Cl)c(C)cc1Nc1ncnc2c1nc1n2CCCC1,i,i,i,i,nt,nt,nt,
Cc1ccc(-c2nnc(SCC(=O)NCC3CCCO3)n2C)cc1 (configuration not stated),i,i,i,i,?,i,nt,
CCC(=O)Nc1ccc(-c2nnc(SCC(=O)NCC3CCCO3)n2C)cc1 (configuration not stated),i,i,i,i,i,i,nt,RGS12 GoLoco inh-2=i
Nc1cc(N)nc(SCC(=O)Nc2ccc(Br)cc2Cl)n1,i,i,i,i,i,6.3µM,nt,RGS12 GoLoco inh-2=?
SMILES,BLM inh-1,TR SRC2 fluor cs,ERG-DNA inh,TRb SRC2 PPI,RECQ1 inh,RGS12 GoLoco inh-1,BLM inh-2,others
C=Cc1ccc(P(c2ccccc2)c2ccccc2)cc1,nt,i,nt,i,nt,nt,nt,
COc1ccc2c(c1)C(=O)[C@@H](OC(=O)NCCOc1ccccc1)[C@H](c1ccc(OC)c(Br)c1)O2,i,i,nt,i,i,i,nt,
Cc1cc(-c2ccco2)c(C#N)c2nc3ccccc3n12,2.5µM,i,i,i,i,i,?,
CCCCCCCCCC(=O)OC,nt,i,nt,i,nt,nt,nt,
NC(=O)NC1NC(=O)NC1=O (configuration not stated),i,i,i,i,i,18µM!,nt,RGS12 GoLoco inh-2=?
CNc1nc(=O)n(C2CCCCC2)c(=O)n1C,nt,i,nt,i,nt,nt,nt,
Cc1cc(=O)cc2oc3cc(N)c(-c4c(C)cc(O)cc4O)c(C)c3nc1-2,16µM,?,nt,?,i,i,20µM,
C=CCc1cc(/C=N\NC(=O)CSc2nnc(CCCc3ccc(OC)c(C)c3)o2)cc(OC)c1O,i,i,i,i,i,14µM,nt,RGS12 GoLoco inh-2=?
O=C(/C=C/c1ccc(Cl)cc1)N1CCN(c2c(Cl)cccc2[N+](=O)[O-])CC1,i,i,i,i,i,i,nt,
COc1ccc(-n2c(=O)c3c4c(sc3n(Cc3ccc(F)cc3)c2=O)CCCC4)c(OC)c1,i,i,i,i,nt,nt,nt,
CN(C)c1cc(Cl)c2nonc2c1N,35µM,i,i,?,28µM,i,?,
CCc1ccc(NC(=O)CSc2nc(NS(=O)(=O)c3ccccc3)cc(=O)[nH]2)cc1,16µM,i,i,i,13µM,i,i,
Cn1c(SCC(=O)Nc2ccc3c(c2)oc2ccccc23)nnc1-c1ccccc1,i,i,nt,i,i,3.5µM,nt,RGS12 GoLoco inh-2=7.9µM
NC(=O)CC1Nc2cccc3cccc(c23)NC1=O (configuration not stated),2.8µM,i,i,i,i,i,i,
COc1ccc(-c2cc(C(=O)Nc3cccc(O)c3)on2)cc1OC,i,i,i,i,nt,nt,nt,
O=C(OCC(=O)N1CCN(C(=O)c2ccco2)CC1)c1cc(-c2ccco2)nc2ccccc12,8.9µM,i,i,i,13µM,i,?,

# Compound activity as filed in PubChem.
